Source: PubChem BioAssay (NCATS)
Results filed as inconclusive are left out. The source made the active and inactive calls. Calls come from the whole dose curve; as a rule, active = well fitted inhibition curve with a large enough effect; inconclusive = small, poorly fitted or top-dose-only effect; inactive = no such curve, though single readings can be large or run the other way.

Experiment: Primary qHTS for inhibitors of nuclear receptor binding SET domain protein 2 (NSD2) in an RCH-ACV wild type WT cells (2C) (AID 1645877); note: nearly all actives have a fitted effect of over 70% in size
Conditions: RCH-ACV (leukaemia line) NSD2 WT (2C) viability, CellTiter-Glo, 72 h; series mostly up to 44.9 µM; activity change, negative = cell killing: at the top concentration
% is set by controls: 0 for no effect and ±100 for the full control effect; potency is the fitted concentration of half-maximal effect.

Row | Structure (SMILES) | activity change, negative = cell killing | outcome | Potency
1 | CCOC(=O)CC(SP(=S)(OC)OC)C(=O)OCC (stereo not given) | -17.6% (inactive) |  | 
2 | [N-]=[N+]=CC(=O)OC[C@H](N)C(=O)O | -4.5% (inactive) |  | 
3 | CC(Cc1ccccc1)NCCn1cnc2c1c(=O)n(C)c(=O)n2C (stereo not given) | -28.4% [at 91.9 µM] (inactive) |  | 
4 | C#CC(O)(C=CCl)CC (stereo not given) | 9.48% (inactive) |  | 
5 | O=C1c2ccccc2C(=O)c2ccccc21 | 8.26% [at 17.3 µM] (inactive) |  | 
6 | O=C(O)c1ccc(=O)[nH]c1 | 7.17% (inactive) |  | 
7 | CC(C)(N)Cc1ccccc1Cl | 5.61% (inactive) |  | 
8 | CC(C)NC(C)C |  | inactive | 
9 | CCCCCCC(=O)CCCCCC/C=C/C[C@@H](O)[C@H](O)[C@@](N)(CO)C(=O)O |  | inactive [at 17.3 µM] | 
10 | C[C@]12CC[C@H]3[C@@H](CC[C@@]45O[C@H]4C(O)=C(C#N)C[C@]35C)[C@H]1CC[C@H]2O |  |  | 10.6 µM (active)
